Compounds with a hit are over-represented: about 8% of the library has one in this group of screens.
KB-3-1 cytotox – kills parental KB-3-1 adenocarcinoma cells; KB-3-1 viability, CellTiter-Glo ATP luminescence, 72 h; Potency, µM (highest dose often 46.1 µM), actives largely listed as cytotoxic; actives 1.4% (n = 400,000); AID 1347075; further: on the % scale 0 is the no-effect control and ±100 the full control effect; nearly all actives have a fitted effect of over 60% in size
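Cells are dispensed, compounds pinned in, plates held at 37 °C for 72 h, then CellTiter-Glo is added and luminescence read after 10 minutes. Cell line: parental KB-3-1 in phenol-red-free DMEM, 10% FBS.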
SW480 rerep – induces DNA re-replication in SW480 colon adenocarcinoma cells | AID 624297 | actives 1.8% (n = 340,000) | Potency, µM (top dose mostly 46.1 µM), for inactives: at the highest dose re-replication activation, most hits filed as activators | SW480 DNA re-replication, Hoechst DNA content imaging, 48 h; further: % of control where 0% means no effect; nearly all actives have a fitted effect of over 55% in size
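Hoechst fluorescence of nuclei (405 nm excitation, 500-530 nm emission) measured by plate-scanning imager after 48 hr compound exposure at 37 C; re-replication scored as increased number of nuclei with elevated intensity.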
HT1080NT lethal – kills 2HG-producing HT-1080-NT fibrosarcoma cells | HT-1080-NT fibrosarcoma viability, CellTiter-Glo ATP luminescence, 48 h | Potency, µM (titrated, usually from 46.1 µM), for inactives: top-dose activity, negative = less viability, actives largely listed as cytotoxic | actives 1.6% (n = 360,000) | AID 686970;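 further: NT is the 2HG producing partner of a matched IDH1 knockdown line; 0% = DMSO-treated cells and -100% = media-only wells without cells; nearly all actives have a fitted effect of over 55% in size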
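Read-out is CellTiter-Glo luminescence after 10 minutes at room temperature, following 48 hours' compound treatment of HT-1080-NT cells (750 cells/well, RPMI, 5% FBS, 37 degrees C).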
MCF10A rerep – induces DNA re-replication in MCF 10a normal breast cells. AID 624296. actives 2.9% (n = 350,000). MCF 10A DNA re-replication, Hoechst nuclear intensity, 48 h. Potency, µM (doses to about 46.1 µM), inactives show at the top dose activity, positive = re-replication, actives largely listed as activators; further: % of control where 0% means no effect; nearly all actives have a fitted effect of over 50% in size
KB-V1 MDR tox – kills drug-selected multidrug resistant KB-V1 cells | KB-V1 MDR cells viability, CellTiter-Glo, 72 h | Potency, µM (highest dose often 46.1 µM), most hits filed as cytotoxic | actives 3.4% (n = 400,000) | AID 1347076; further: on the % scale 0 is the no-effect control and ±100 the full control effect; nearly all actives have a fitted effect of over 60% in size
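Readout: CellTiter-Glo luminescence, 10 min after addition. Cells: KB-V1 MDR subline, 72 h at 37 degrees C with compound. Analysis: corrected, normalized data fitted to concentration-effect curves.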
HT1080 IDH1KD tx – toxicity to HT-1080 IDH1 knockdown cells (counter line). Potency, µM (highest dose often 46.1 µM), for inactives: at the top dose activity, negative = toxicity, hits mostly cytotoxic. actives 2% (n = 360,000). HT-1080 IDH1 knockdown viability, ATP luminescence, 48 h;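 further: 0% = DMSO wells and -100% = cell-free medium wells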
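Using the IDH1-knockdown HT-1080 line run in the same batch and compound series as the NT line, viability after 48 h at 37 °C was determined by CellTiter-Glo luminescence and expressed as % activity.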
* hit, by the source's call; i = inactive; ? = inconclusive; . = no result given; [ ] = remark or other dose. The call rests on the fitted dose curve; in most records, active means well fitted curve in the direction sought with a large enough effect; inconclusive means small, poorly fitted or top-dose-only effect, or another doubt; inactive means no such curve, though single readings can be large; an effect the other way counts as inactive or inconclusive. Potency means the concentration at half of the fitted maximal effect.

SMILES | KB-3-1 cytotox | SW480 rerep | HT1080NT lethal | MCF10A rerep | KB-V1 MDR tox | HT1080 IDH1KD tx
Cc1ccccc1-n1nc2c(c1NC(=O)C1CCCC1)CS(=O)(=O)C2 | i | -1% | 11% | 18µM* | i | 7%
O=C(N/N=C/c1ccc(O)cc1O)/C(=C/c1ccccc1)CCO | i | ? | ? | 18µM* | ? | ?
NS(=O)(=O)c1ccc(CNC(=O)/C=C/c2ccc(S(=O)(=O)N3CCOCC3)cc2)cc1 | i | 19% | 4% | 1% | i | 9%
O=C(Cn1ncc(Cl)c(Cl)c1=O)NC1CCCCC1 | ? | 1.3µM* | 13µM* | 1.3µM* | i | 15µM*
COc1ccc(-c2nnnn2C)cc1S(=O)(=O)Nc1ccc(C)cc1C | i | -12% | 0% | -13% | i | 2%
O=C1N(c2ccccc2C(F)(F)F)O[C@]1(c1ccccc1)C1CCCC1 | i | ? | -17% | 18µM* | i | -28%
CC(=O)N=c1c(C#N)cc2c(=O)n3cccc(C)c3nc2n1Cc1ccco1 | i | 0.58µM* | -4% | ? | ? | 5%
COC(=O)Cn1cc(/C=C/c2cc[n+](C)cc2)c2ccccc21 | i | -15% | 2% | -2% | ? | 6%
CC1=C(C#N)S(=O)(=O)C(C#N)C(c2ccccc2)C1 (stereo unspecified) | i | ? | 2% | 13% | i | -7%
Cc1ccc2oc(C(=O)NCc3ccccc3)cc(=O)c2c1 | i | 13% | ? | 2% | i | -10%
N#CCCN1CCN(S(=O)(=O)c2ccc3c(c2)OCCCO3)CC1 | i | -4% | -1% | 5% | i | 0%
COc1ccc(NC(=O)c2sc(=O)n(Cc3cccc(C(F)(F)F)c3)c2C)cc1OC | 8.2µM* | . | -2% | . | ? | ?
Cc1nc(-c2ccc3c(c2)CCC(=O)N3)cs1 | ? | -119% | 3% | -1% | 1.3µM* | -11%
CC(OC(=O)c1cccs1)C(=O)NCc1ccccc1 (stereo unspecified) | i | -15% | 7% | 0% | i | 18%
CCOc1cccc(C2C(C(=O)c3ccc(C)o3)=C(O)C(=O)N2c2nnc(C)s2)c1 (stereo unspecified) | i | -1% | 16% | 14% | i | 10%
Cc1ccccc1/C=N/Nc1nc2ccccc2[nH]1 | i | 1% | -20% | ? | i | -14%
CN(Cc1cccc(C(F)(F)F)c1)Cc1nc(-c2cnccn2)no1 | i | -6% | -10% | -17% | i | 1%
Cc1cc(NC(=O)c2c(-c3ccccc3Cl)noc2C)no1 | i | -5% | -8% | 4% | 13µM* | -6%
Cc1ccc(N=Cc2cc(Cl)cc(Cl)c2O)nc1 | i | 18µM* | 0% | ? | i | -14%
Nc1ccc(C(=O)N/N=C2\CCCc3c2[nH]c2ccccc32)cc1 | ? | 6% | 15% | 13% | i | 2%
CC(C)(C)C(=O)Nc1ccc(C(=O)N/N=C/c2ccccc2OC(=O)c2ccc(Cl)cc2)cc1 | i | 2.6µM* | -25% | 12% | i | ?
Cc1onc(-c2ccccc2Cl)c1C(=O)N1CCN(c2cccc(Cl)c2)CC1 | 2.3µM* | 7.3µM* | 2.6µM* | ? | 1.3µM* | 2.1µM*
COc1ccccc1C(=O)N1CCN(c2nc3cc(C)cc(C)c3cc2C#N)CC1 | i | . | 0% | . | ? | -7%
CN1C(=O)C(CC(=O)Nc2ccc(Cl)cc2)N(Cc2ccco2)C1=S (stereo unspecified) | i | 140% | -1% | 21µM* | i | 0%
c1ccc(OCCNc2nc(NCC3CC3)nc3ccsc23)cc1 | i | . | 21µM* | . | ? | ?
SMILES | KB-3-1 cytotox | SW480 rerep | HT1080NT lethal | MCF10A rerep | KB-V1 MDR tox | HT1080 IDH1KD tx
Cc1nc(NC(=O)/C=C/c2ccccc2)sc1C(=O)Nc1ccccc1Cl | i | 16% | 1% | 4% | i | -13%
COc1ccc(CN2C(=O)c3ccccc3C2OC)cc1 (stereo unspecified) | i | 5% | 3% | -3% | i | 5%
Cc1cccc(N2CCN(C(=O)CCCn3c(=S)[nH]c4cc5c(cc4c3=O)OCO5)CC2)c1C | i | 9% | -9% | 15% | 3.7µM* | -4%
Cc1ccc(-c2nc(C)c(CCNC(=O)c3cccs3)s2)cc1 | i | . | . | . | ? | .
COc1cc(/C=N/NC(=O)c2cccc([N+](=O)[O-])c2)ccc1OCc1ccccc1 | i | -7% | 14% | 1% | ? | 4%
CCOC(=O)/C=C/C(=O)NNC(=O)c1ccccc1Cl | i | 9% | 15% | ? | i | 21%
COc1ccc(C(=O)Nc2ccc(C(=O)Nc3nccs3)cc2)cc1[N+](=O)[O-] | ? | 10µM* | 6% | -3% | i | 6%
CCCCCCCCCCCC(=O)N(CCO)CCO | . | 10% | . | 28% | . | .
O=C(CN(c1ccc(Br)cc1)S(=O)(=O)c1ccc(Cl)c([N+](=O)[O-])c1)NCC1CCCO1 (stereo unspecified) | i | ? | ? | 16µM* | ? | ?
Cc1ccc(C(=O)NCC(=O)NCC(c2cccs2)N(C)C)cc1C (stereo unspecified) | i | -3% | -6% | 2% | 15µM* | -10%
COc1ccc(CCNC(=O)CSc2nc(O)c(CC(C)C)c(=O)[nH]2)cc1OC | i | 1% | 2% | -1% | i | 4%
O=C(CSc1nc(N2CCOCC2)nc(N2CCOCC2)n1)Nc1ccc([N+](=O)[O-])cc1 | . | -9% | -1% | ? | . | -10%
O=C(CSC1=Nc2ccccc2N=C(c2ccc(F)cc2)C1)Nc1ccccc1 | i | . | . | . | i | .
CSc1ccc(Cn2c(C)c(C(=O)NCc3ccc(Cl)c(Cl)c3)sc2=O)cc1 | 15µM* | . | -25% | . | 16µM* | -14%
COc1cccc(NC(=O)C2(C)CCN2C(=O)CC2CCCC2)c1 (stereo unspecified) | i | . | 9% | . | 16µM* | -8%
CCn1c(SCC(=O)N2CCCCCC2)nc2ccccc2c1=O | i | 5% | -8% | ? | 9.2µM* | 3%
O=C(O)c1ccccc1/C=N/NC(=O)c1cc(-c2ccco2)nc2ccccc12 | i | 0% | -28% | -8% | i | ?
Cc1cccc(C2=NN(c3ccc(Br)cc3)[C@@H](C(=O)N3CCOC3=O)[C@@H]2c2ccc(F)cc2)c1 | i | 9.2µM* | -23% | ? | i | -19%
CSC1=NCCCN1C(=O)c1c(-c2ccccc2Cl)noc1C | i | -11% | 10% | 8% | i | -3%
